From PubChem BioAssay (NCATS)
Values joined by “and” are separate entries in the source; they are usually repeats but may differ in a detail not shown here. Equal entries are not always repeated. Inconclusive results are not listed. Active and inactive are the calls of the source. Unless noted, the call rests on the fitted dose curve; in most records, active means well fitted cell-killing curve with a large enough effect; inconclusive means small, poorly fitted or top-dose-only effect; inactive means flat fitted curve, though single readings scatter.

Columns and labels:
[1] = Cell Viability - LYMP2-025 (AID 976);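 further: series mostly up to about 92 µM; plate controls were DMSO only for no effect and tetraoctylammonium bromide control for full effect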
Procedure, shortened: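 Seed 2500 LYMP2-025 cells/well; 5 hr at 37 C; add compound; 24 hr at 37 C; add CellTiter-Glo; 30 min RT; read luminescence. AC50 from Hill-modelled concentration-response.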

[2] = Cell Viability - LYMP2-002 (AID 977);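 further: series mostly up to about 92 µM; plate controls were DMSO only for no effect and 92 µM tetraoctylammonium bromide for full effect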
Procedure, shortened: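 Luminescent ATP readout (CellTiter-Glo, 30 min room temperature) after 24 h compound exposure at 37 C of a human lymphoblastoid line, 2500 cells/well. AC50 values derived by standard Hill fitting of qHTS concentration-response data.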

[3] = Cell Viability - LYMP2-006 (AID 978); further: series mostly up to about 92 µM; on the % scale 0 is the no-effect control and ±100 the full control effect; nearly all actives have a fitted effect of over 60% in size
Procedure, shortened: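 Concentration-dependent loss of intracellular ATP in a human lymphoblastoid line after 24 hr treatment at 37 C was measured by CellTiter-Glo luminescence, with AC50 values obtained from standard Hill-equation modelling.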

[4] = Cell Viability - LYMP2-007 (AID 979);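 further: cells exposed to compound for 24 h before reading; 0% = DMSO only and the negative end = 92 µM tetraoctylammonium bromide; nearly all actives have a fitted effect of over 60% in size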
Procedure, shortened: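 Luminescent ATP signal (CellTiter-Glo) serves as the viability read-out after 24 hr compound treatment of lymphoblastoid cells in complete medium at 37 C. Concentration-response data were fitted to the Hill equation to give AC50 values.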

[5] = Cell Viability - LYMP2-008 (AID 980); further: on the % scale 0 is the no-effect control and ±100 the full control effect; nearly all actives have a fitted effect of over 60% in size
Procedure, shortened: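 qHTS, human lymphoblastoid line, 2500 cells/well; 5 hr preincubation, 24 hr compound, 37 C. CellTiter-Glo ATP luminescence. AC50 via Hill equation. Tetraoctylammonium bromide positive control.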

[6] = Cell Viability - LYMP2-010 (AID 981); further: on the % scale 0 is the no-effect control and ±100 the full control effect; nearly all actives have a fitted effect of over 55% in size
Procedure, shortened: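 Luminescent ATP signal (CellTiter-Glo) served as the viability read-out. Cells of the human lymphoblastoid line were treated with compound over a concentration range for 24 hours at 37 C, and AC50 values came from Hill-equation modeling.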

[7] = Cell Viability - LYMP2-012 (AID 982);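 further: cellular ATP by luciferase luminescence where a drop means cytotoxicity; cells exposed to compound for one day before reading; 0% = DMSO only and full loss = 92 µM tetraoctylammonium bromide; nearly all actives have a fitted effect of over 55% in size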
[8] = Cell Viability - LYMP2-014 (AID 983);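 further: series mostly up to about 92 µM; plate controls were DMSO only for no effect and 92 µM tetraoctylammonium bromide for full effect; nearly all actives have a fitted effect of over 50% in size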
Procedure, shortened: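 Luminescent ATP signal (CellTiter-Glo, 30 min at room temperature) serves as the viability read-out after 24 hr compound exposure at 37 C. Cells were seeded at 2500 per well and settled 5 hr beforehand.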

[9] = Cell Viability - LYMP2-016 (AID 984); further: on the % scale 0 is the no-effect control and ±100 the full control effect; nearly all actives have a fitted effect of over 55% in size
Procedure, shortened: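 Acute toxicity in a Coriell human lymphoblastoid line is scored as loss of intracellular ATP over 24 h of treatment in complete medium. CellTiter-Glo signal is fitted across concentrations with the Hill equation to give AC50.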

[10] = Cell Viability - LYMP2-018 (AID 985);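 further: plate controls were DMSO only for no effect and tetraoctylammonium bromide at 92 µM for full effect; nearly all actives have a fitted effect of over 50% in size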
Procedure, shortened: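 Luminescent ATP signal (CellTiter-Glo, read after 30 min at room temperature) reports viable cells after 24 hr compound treatment at 37 C. Concentration-response data were fitted to the standard Hill equation for AC50.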

[11] = Cell Viability - LYMP2-020 (AID 986);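 further: series mostly up to about 92 µM; plate controls were DMSO only for no effect and tetraoctylammonium bromide at 92 µM for full effect; nearly all actives have a fitted effect of over 55% in size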
Procedure, shortened: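 Luminescent ATP signal (CellTiter-Glo, 30 min at room temperature) is the read-out after 24 h compound treatment of lymphoblastoid cells at 37 C. AC50 values come from Hill-equation fits across concentrations.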

[12] = Cell Viability - LYMP2-022 (AID 987)
Procedure, shortened: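 qHTS: human lymphoblastoid cells 2500/well; 5 hr 37 C; cpd added; 24 hr 37 C; CellTiter-Glo, 30 min RT; luminescence. AC50 via Hill fit; tetraoctylammonium bromide positive ctrl.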

[13] = Cell Viability - LYMP2-024 (AID 988);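 further: plate controls were DMSO only for no effect and 92 µM tetraoctylammonium bromide for full effect; nearly all actives have a fitted effect of over 60% in size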
Procedure, shortened: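 Steps: seed 2500 cells/well, 5 hr 37 C; add compound, 24 hr 37 C; add CellTiter-Glo, 30 min room temperature; read luminescence. AC50 derived by Hill modelling of concentration-dependent ATP loss.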

[14] = Cell Viability - LYMP2-026 (AID 989); further: on the % scale 0 is the no-effect control and ±100 the full control effect; nearly all actives have a fitted effect of over 50% in size
Procedure, shortened: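 Luminescent ATP signal (CellTiter-Glo, 30 min room temperature) measures viable lymphoblastoid cells after 24 hr compound treatment at 37 C. Decreased ATP reflects acute toxicity; AC50 values come from Hill-equation modeling.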

[15] = Cell Viability - LYMP1-002 - Assay at 24 hr (AID 993); further: on the % scale 0 is the no-effect control and ±100 the full control effect
Procedure, shortened: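 Cells plated 2500/well, 5 hr 37 C; compounds added, 24 hr 37 C; CellTiter-Glo added, 30 min RT; luminescence read. Tetraoctylammonium bromide positive control. Hill-equation AC50.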

[16] = Cell Viability - LYMP1-002 - Assay at 40 hr (AID 994)
Procedure, shortened: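 Luminescent ATP signal served as the viability readout, with decreases taken as toxicity. Cells were treated with compounds across a concentration range for 40 hours at 37 C, and AC50 values came from standard Hill modeling.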

[17] = qHTS Assay for Identification of Small Molecule Inducers of Hypoxia Response (AID 2120; active means well fitted curve in the direction sought with a large enough effect in the signal ratio, with a control signal flat, not every such curve was filed as active; the % refers to the signal ratio; further: 0% is about no effect)
Procedure, shortened: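 ME-180 HRE-bla cells plated in Opti-MEM/0.5% dialyzed FBS, rested 4-5 h, then dosed with compound titrations by pin tool. After 17 h at 37 degrees C, CCF4 dye loaded 2.5 h at RT; 460/530 nm ratio gave %Activity and AC50.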

[18] = target: Estrogen receptor (Homo sapiens) (UniProt P03372); test: qHTS assay for small molecule antagonists of estrogen receptor alpha signaling (AID 588513; active means well fitted curve in the direction sought with a large enough effect in the signal ratio, with a control signal flat, not every such curve was filed as active; the % refers to the signal ratio; further: on the % scale 0 is the no-effect control and ±100 the full control effect)
Procedure, shortened: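 Cells were plated at 5000/well and incubated 4 h at 37 C. Compounds were added as 1:2 dilution series, duplicates. 17-beta-estradiol (0.5nM final) was added for 18 h before CCF4 detection.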

[19] = target: Estrogen receptor (Homo sapiens) (UniProt P03372); test: qHTS assay for small molecule agonists of estrogen receptor alpha signaling (AID 588514; calls by dose curve;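 further: 0% = vehicle only and 100% = reference agonist; nearly all actives have a fitted effect of over 70% in size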)
Procedure, shortened: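 Cells were plated at 5000/well, incubated 4 hrs at 37 C, dosed with compound titration series, incubated 18 hrs at 37 C, loaded with CCF4 dye for 2 hrs at RT, then fluorescence was read.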

[20] = target: Glucocorticoid receptor (Homo sapiens) (UniProt P04150); test: qHTS assay for small molecule agonists of glucocorticoid receptor signaling (AID 588532; active means well fitted curve in the direction sought with a large enough effect in the signal ratio, with a control signal flat; the % refers to the signal ratio;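 further: 100% = dexamethasone at 0.1 µM and 0% = DMSO only wells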); conditions: HeLa MMTV-bla, beta-lactamase ratio, agonist, 18 h; stronger effect = higher value; percent of dexamethasone control, DMSO zero
Procedure, shortened: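 MMTV-bla HeLa, beta-lactamase reporter; medium with 1% charcoal/dextran-stripped FBS; cpds up to 92 uM, 18 h, 37 C; CCF4 readout 460/530 nm; Hill fit → EC50, efficacy vs 0.1 uM dexamethasone = 100%.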

[21] = target: Peroxisome proliferator-activated receptor gamma (Homo sapiens) (UniProt P37231); test: qHTS assay for small molecule agonists of peroxisome proliferator-activated receptor gamma signaling (AID 588536; active means well fitted curve in the direction sought with a large enough effect in the signal ratio, with a control signal flat, not every such curve was filed as active; the % refers to the signal ratio;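 further: 0% = DMSO basal wells and 100% = rosiglitazone at 2 µM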)
Procedure, shortened: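 Ratiometric blue/green fluorescence (405 nm excitation; 460 and 530 nm emission) from CCF4-loaded HEK293 reporter cells serves as signal. Exposure to test compounds lasts 16 h at 37 C in medium containing 1% charcoal/dextran-treated serum.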

[22] = target: Peroxisome proliferator-activated receptor gamma (Homo sapiens) (UniProt P37231); test: qHTS assay for small molecule antagonists of peroxisome proliferator-activated receptor gamma signaling (AID 588537; active means well fitted inhibition curve with a large enough effect in the signal ratio, with a control signal flat, not every such curve was filed as active; the % refers to the signal ratio;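 further: reporter cells co-stimulated with 50 nM rosiglitazone agonist during compound treatment; % of control where 0% means no effect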)
Procedure, shortened: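 We seeded GeneBLAzer HEK293 reporter cells at 3000 per well, allowed 6-6.5 h attachment at 37 C, then co-treated with test compound titrations and 50 nM rosiglitazone overnight (16 h). Inhibition was quantified from 460/530 nm emission ratios.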

Peroxisome proliferator-activated receptor gamma (Homo sapiens), sequence (P37231 whole entry, looked up): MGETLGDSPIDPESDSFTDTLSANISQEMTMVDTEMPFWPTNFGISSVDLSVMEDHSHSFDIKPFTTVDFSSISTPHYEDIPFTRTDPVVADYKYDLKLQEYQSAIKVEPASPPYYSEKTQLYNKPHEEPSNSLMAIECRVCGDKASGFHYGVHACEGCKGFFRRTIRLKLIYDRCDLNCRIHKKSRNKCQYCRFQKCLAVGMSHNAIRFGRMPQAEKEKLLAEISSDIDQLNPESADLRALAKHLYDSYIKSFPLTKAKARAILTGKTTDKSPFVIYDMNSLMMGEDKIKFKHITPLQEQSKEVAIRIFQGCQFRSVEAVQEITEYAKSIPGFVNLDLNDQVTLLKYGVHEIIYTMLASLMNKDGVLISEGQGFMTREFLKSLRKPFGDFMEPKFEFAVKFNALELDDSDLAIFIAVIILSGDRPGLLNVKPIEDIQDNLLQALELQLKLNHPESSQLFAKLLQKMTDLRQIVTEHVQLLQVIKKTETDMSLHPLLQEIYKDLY
Estrogen receptor (Homo sapiens), sequence (P03372 whole entry, looked up): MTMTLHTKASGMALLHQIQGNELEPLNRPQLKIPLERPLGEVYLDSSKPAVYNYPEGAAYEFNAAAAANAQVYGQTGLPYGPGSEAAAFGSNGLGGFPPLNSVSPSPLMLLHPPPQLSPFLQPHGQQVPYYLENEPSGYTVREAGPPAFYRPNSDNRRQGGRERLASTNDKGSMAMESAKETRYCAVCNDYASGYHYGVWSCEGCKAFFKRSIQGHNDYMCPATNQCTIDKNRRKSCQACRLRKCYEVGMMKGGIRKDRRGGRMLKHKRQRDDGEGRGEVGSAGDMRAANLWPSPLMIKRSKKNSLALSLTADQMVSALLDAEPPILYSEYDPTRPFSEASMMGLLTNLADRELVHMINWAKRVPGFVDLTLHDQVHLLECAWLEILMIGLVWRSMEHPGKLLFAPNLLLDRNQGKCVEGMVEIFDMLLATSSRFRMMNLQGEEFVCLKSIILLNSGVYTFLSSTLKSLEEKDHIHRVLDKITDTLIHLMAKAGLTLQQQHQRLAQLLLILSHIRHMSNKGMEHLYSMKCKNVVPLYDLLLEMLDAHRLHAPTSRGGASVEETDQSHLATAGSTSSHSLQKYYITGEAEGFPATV
Glucocorticoid receptor (Homo sapiens), sequence (P04150 whole entry, looked up): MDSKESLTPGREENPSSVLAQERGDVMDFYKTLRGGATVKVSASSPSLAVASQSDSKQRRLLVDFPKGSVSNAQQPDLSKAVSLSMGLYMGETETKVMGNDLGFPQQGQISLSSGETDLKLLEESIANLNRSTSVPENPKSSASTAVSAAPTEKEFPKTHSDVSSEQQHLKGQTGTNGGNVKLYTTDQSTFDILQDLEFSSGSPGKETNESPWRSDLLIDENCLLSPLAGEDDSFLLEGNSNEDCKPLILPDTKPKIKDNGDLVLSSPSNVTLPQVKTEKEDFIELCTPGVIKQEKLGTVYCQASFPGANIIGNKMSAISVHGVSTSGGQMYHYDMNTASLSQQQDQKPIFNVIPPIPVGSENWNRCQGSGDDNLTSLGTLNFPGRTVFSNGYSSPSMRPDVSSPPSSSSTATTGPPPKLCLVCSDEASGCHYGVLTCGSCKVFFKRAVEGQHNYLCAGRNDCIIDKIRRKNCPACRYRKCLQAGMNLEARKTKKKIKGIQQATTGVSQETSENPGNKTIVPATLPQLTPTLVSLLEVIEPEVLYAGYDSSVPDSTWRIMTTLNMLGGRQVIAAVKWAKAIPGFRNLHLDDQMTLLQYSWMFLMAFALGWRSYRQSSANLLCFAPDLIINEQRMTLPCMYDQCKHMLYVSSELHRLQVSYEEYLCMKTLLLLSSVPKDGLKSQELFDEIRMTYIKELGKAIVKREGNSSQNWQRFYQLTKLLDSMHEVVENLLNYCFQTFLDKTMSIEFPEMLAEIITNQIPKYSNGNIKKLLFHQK

CCCCOC(=O)c1ccccc1C(=O)OCCCC
inactive: Potency [1] | Potency [2] | Potency [3] | Potency [4] | Potency [5] | Potency [6] | Potency [7] | Potency [8] | Potency [9] | Potency [10] | Potency [11] | Potency [12] | Potency [13] | Potency [14] | Potency [15] | Potency [16] | outcome [17] | Potency [18] | Potency [19] | activation [20] -1.41% and -0.473% | outcome [21] | Potency [22]
